Results filed as inconclusive are left out. Where a call stands in place of a potency, no number is given. Calls of active or inactive are those of the source. Calls follow the shape of the dose curve; as a rule, active = well fitted inhibition curve with a large enough effect; inconclusive = small, poorly fitted or top-dose-only effect; inactive = flat fitted curve, though single readings scatter.
Assay: Secondary Assay for lipid storage modulators: Cytotoxcity for probe SAR
Details: Drosophila S3 cells viability, CellTiter-Glo luminescence, 24 h, with oleic acid added (1 µL, 400 µM); series mostly up to 46.1 µM
Summary of the method: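 CellTiter-Glo luminescence read after 24 h at 24 degrees C; embryonic Drosophila S3 cells (5,000/well) were co-treated with oleic acid (400 uM stock) and a range of compound concentrations.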

| SMILES | Potency |
| --- | --- |
| CN(C)CC(=O)NC1CCCc2c1cnn2-c1ccc(F)cc1F (stereo not drawn) | inactive |
| CCOC(=O)C1CCN(C(=O)C(C)(C)NC(=O)Nc2ccccc2Cl)CC1 | inactive |
| O=C(NC1CCCc2c1cnn2-c1ccc(F)cc1F)c1ccc(C(=O)c2ccccc2)cc1 (stereo not drawn) | 11.2 µM (active) |
| CCn1c(C(=O)NCCc2ccc(OC)c(OC)c2)cc2sccc21 | inactive |
| O=C(Cc1cccs1)Nc1nc(-c2ccncc2)cs1 | inactive |
| CCOc1ccc(CCNC(=O)c2cc3sc(Cl)cc3n2CC)cc1OCC | inactive |
| CCOc1ccc(CCNC(=O)CN(C)C)cc1OCC | inactive |
| CCOc1ccc(CCNC(=O)c2cc3ccccc3n2C)cc1OCC | inactive |
| COc1ccc(Cl)cc1NC(=S)N1CCN(c2ccccc2F)CC1 | inactive |
| O=C(NC1CCCc2c1cnn2-c1cc(F)cc(F)c1)c1cccc2nccnc12 (stereo not drawn) | inactive |
| Cc1ccc(C)c(-c2csc(NC(=O)CSc3nnc(Nc4ccc(OC(F)(F)F)cc4)s3)n2)c1 | inactive |
| O=C(Nc1cccc2c1cnn2-c1ccc(F)cc1)c1ccccn1 | 0.888 µM (active) |
| CCOc1ccc(NC(=O)NC2(C(=O)N3CCCCC3)CCCCC2)cc1 | inactive |
| Cc1ccc(-c2cnc(SCC(=O)Nc3nccs3)n2Cc2ccco2)cc1 | inactive |
| CCOc1ccc(CCNC(=O)c2ccc(C3(C(F)(F)F)N=N3)cc2)cc1OCC | inactive |
| Cc1sc(NC(=O)Cc2cccs2)nc1-c1ccccc1 | inactive |
| O=C(NC1CCCc2c1cnn2-c1ccc(F)cc1F)c1cccc(F)c1F (stereo not drawn) | 14.1 µM (active) |
| CCOc1ccc(CCNC(=O)c2cnon2)cc1OCC | inactive |
| CCOC(=O)C1CCCN(C(=O)C2(NC(=O)Nc3ccc(F)cc3F)CCCCC2)C1 (stereo not drawn) | inactive |
| CC1=C(C(=O)NC2CCCc3c2cnn3-c2ccc(F)cc2F)OCCO1 (stereo not drawn) | 0.996 µM (active) |
| CCOc1ccc(CCNC(=O)c2cccc(C(=O)c3ccccc3)c2)cc1OCC | inactive |
| C[C@@H](NCCCc1cccc(C(F)(F)F)c1)c1cccc2ccccc12 | 28.1 µM (active) |
| COc1ccc(-n2ncc3c2CCCC3NC(=O)c2cnc(C)cn2)cc1 (stereo not drawn) | 15.8 µM (active) |
| CCc1sc(NC(=O)Cc2cccs2)nc1-c1ccccc1 | inactive |
| COc1ccc(-c2cnc(SCC(=O)Nc3nc(C)cs3)n2Cc2ccco2)cc1 | inactive |
| O=C(NC1CCCc2c1cnn2-c1ccc(F)cc1F)c1cnon1 (stereo not drawn) | inactive |
| CCOc1ccc(CCNC(=O)C2COc3ccccc3O2)cc1OCC (stereo not drawn) | inactive |
| O=C(NC1CCCc2c1cnn2-c1ccc(F)cc1F)C1CCCCC1 (stereo not drawn) | 0.791 µM (active) |
